Compounds without any hit were thinned out: in the full panel of roughly 83,000, 20% have a hit.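 The endpoint reported here, percent growth, reads 100 for growth as untreated, 0 for no net growth and -100 for all cells dead.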 The source made the active and inactive calls. How the source made its calls: active means growth percent below 10; inactive means the rest.
Assays:
Assay in all cases: NCI-60 one-dose screen, 48 h (100 = growth as untreated, 0 = no growth, -100 = all killed)
Conditions in all cases: 10 µM unless noted
SR leukemia = test system: SR leukemia
RPMI-8226 leukemia = test system: RPMI-8226 leukemia
OVCAR-5 ovarian = test system: OVCAR-5 ovarian
OVCAR-4 ovarian = test system: OVCAR-4 ovarian
SK-OV-3 ovarian = test system: SK-OV-3 ovarian
OVCAR-3 ovarian = test system: OVCAR-3 ovarian
NCI/ADR-RES ovarian = test system: NCI/ADR-RES ovarian
T-47D breast = test system: T-47D breast
BT-549 breast = test system: BT-549 breast
MDA-MB-435 melanoma = test system: MDA-MB-435 melanoma
SW-620 colon = test system: SW-620 colon
MCF7 breast = test system: MCF7 breast
HCT-116 colon = test system: HCT-116 colon
HCC-2998 colon = test system: HCC-2998 colon
KM12 colon = test system: KM12 colon
OVCAR-8 ovarian = test system: OVCAR-8 ovarian
IGROV1 ovarian = test system: IGROV1 ovarian
HS 578T breast = test system: HS 578T breast

Measured: growth

CCOC(=O)c1sc(NC(=O)COc2cccc(/C=C3\Cc4ccc(Cl)cc4C3=O)c2)nc1C
inactive: SR leukemia 114% | RPMI-8226 leukemia 57.5% | OVCAR-5 ovarian 101% | OVCAR-4 ovarian 118% | SK-OV-3 ovarian 114% | OVCAR-3 ovarian 120% | NCI/ADR-RES ovarian 97% | T-47D breast 98.8% | BT-549 breast 115% | MDA-MB-435 melanoma 103% | SW-620 colon 94.6% | MCF7 breast 54.3% | HCT-116 colon 12.3% | KM12 colon 103%
active: HCC-2998 colon -19.5%

COc1ccc2c3c(ccc2c1)C(=O)/C(=C\O)CC3
inactive: SR leukemia 94.6% | OVCAR-8 ovarian 97.4% | OVCAR-5 ovarian 107% | OVCAR-4 ovarian 100% | SK-OV-3 ovarian 91.6% | IGROV1 ovarian 111% | OVCAR-3 ovarian 99.6% | NCI/ADR-RES ovarian 96.3% | T-47D breast 80.8% | BT-549 breast 105% | MDA-MB-435 melanoma 111% | SW-620 colon 105% | MCF7 breast 102% | HCT-116 colon 88.1% | HCC-2998 colon 104%

Cc1ncc(C(=O)Nc2ccc(CN3CCN(C)CC3)c(C(F)(F)F)c2)cc1C#Cc1cncc2ncccc12
inactive: RPMI-8226 leukemia 49.7% | OVCAR-5 ovarian 69% | OVCAR-4 ovarian 51.7% | SK-OV-3 ovarian 68.4% | OVCAR-3 ovarian 83% | HS 578T breast 47.9% | NCI/ADR-RES ovarian 86.8% | T-47D breast 83.7% | MDA-MB-435 melanoma 36.9% | SW-620 colon 59.6% | MCF7 breast 71.9% | HCT-116 colon 42.2% | HCC-2998 colon 74.5% | KM12 colon 13.6%
active: SR leukemia -13.2%

C1CCC(C(CC2CCCCN2)C2CCCCC2)CC1 (stereo not drawn)
active: SR leukemia -39.7% | RPMI-8226 leukemia 5.39% | SK-OV-3 ovarian -52.3% | IGROV1 ovarian 6.73% | OVCAR-3 ovarian -3.79% | MDA-MB-435 melanoma -73.8% | SW-620 colon -84.6% | MCF7 breast -62.6% | HCT-116 colon -94.1% | HCC-2998 colon -90.6% | KM12 colon -54.1%
inactive: OVCAR-4 ovarian 28.8% | HS 578T breast 57% | NCI/ADR-RES ovarian 14.3% | BT-549 breast 41.1%

O=C(c1ccccc1)C(CN1CCCCC1)c1ccccc1 (stereo not drawn)
inactive: OVCAR-8 ovarian 15.6% | OVCAR-5 ovarian 32.5% | OVCAR-4 ovarian 39.7% | SK-OV-3 ovarian 107% | IGROV1 ovarian 56% | OVCAR-3 ovarian 14.9% | NCI/ADR-RES ovarian 12.6% | T-47D breast 34.9% | BT-549 breast 83.8% | MDA-MB-435 melanoma 23.9% | HCC-2998 colon 89% | KM12 colon 14.4%
active: SR leukemia -3.65% | SW-620 colon -82.6% | MCF7 breast 0.432% | HCT-116 colon -100%

COc1c(O)cc2c(c1CC=C(C)C)OC(=O)c1c(cc(O)c(CC=C(C)C)c1O)O2
inactive: OVCAR-8 ovarian 42.4% | OVCAR-5 ovarian 72% | OVCAR-4 ovarian 43.8% | SK-OV-3 ovarian 86.7% | IGROV1 ovarian 69.6% | OVCAR-3 ovarian 34.2% | T-47D breast 49.3% | BT-549 breast 78.2% | MDA-MB-435 melanoma 60.3% | SW-620 colon 27.3% | MCF7 breast 10.6% | HCT-116 colon 26.8% | HCC-2998 colon 24.5%
active: SR leukemia -21.4% | NCI/ADR-RES ovarian -13.7% | KM12 colon 7.76%

O=C1OC2(c3ccccc31)c1ccccc1-c1ccccc12
inactive: SR leukemia 41.4% | OVCAR-8 ovarian 101% | OVCAR-5 ovarian 88.4% | OVCAR-4 ovarian 82.9% | SK-OV-3 ovarian 91.7% | IGROV1 ovarian 90.6% | OVCAR-3 ovarian 93.6% | HS 578T breast 83.4% | NCI/ADR-RES ovarian 90.8% | T-47D breast 90.1% | BT-549 breast 82.7% | SW-620 colon 78.4% | MCF7 breast 52.4% | HCT-116 colon 54.4% | HCC-2998 colon 88.4% | KM12 colon 51.6%
active: MDA-MB-435 melanoma -26.9%

Nc1ccc(N=Nc2ccccc2)cc1[N+](=O)[O-]
inactive: SR leukemia 93.2% | OVCAR-8 ovarian 94.7% | OVCAR-5 ovarian 110% | OVCAR-4 ovarian 71.5% | SK-OV-3 ovarian 97.9% | IGROV1 ovarian 62.9% | OVCAR-3 ovarian 102% | NCI/ADR-RES ovarian 95.9% | T-47D breast 59.8% | BT-549 breast 85.4% | MDA-MB-435 melanoma 101% | SW-620 colon 93.1% | MCF7 breast 24.1% | HCT-116 colon 91.4% | HCC-2998 colon 103% | KM12 colon 53.2%

COc1cc(-c2nc3nc4sc(C)c(C)c4c(=O)n3[nH]2)cc(OC)c1OC
inactive: SR leukemia 30.7% | RPMI-8226 leukemia 74.3% | OVCAR-5 ovarian 96.4% | OVCAR-4 ovarian 93.5% | SK-OV-3 ovarian 92% | OVCAR-3 ovarian 93.1% | HS 578T breast 87.7% | NCI/ADR-RES ovarian 70.8% | T-47D breast 57% | BT-549 breast 77.8% | SW-620 colon 79.1% | MCF7 breast 35.7% | HCT-116 colon 75.9% | HCC-2998 colon 94.2% | KM12 colon 76.6%
active: MDA-MB-435 melanoma 7.6%

NC(=O)NC1(C(=O)O)CCCC1
inactive: SR leukemia 91.8% | OVCAR-8 ovarian 106% | OVCAR-5 ovarian 98.5% | OVCAR-4 ovarian 118% | SK-OV-3 ovarian 109% | IGROV1 ovarian 119% | OVCAR-3 ovarian 115% | NCI/ADR-RES ovarian 111% | T-47D breast 93.6% | BT-549 breast 111% | MDA-MB-435 melanoma 107% | SW-620 colon 109% | MCF7 breast 98.9% | HCT-116 colon 115% | HCC-2998 colon 108% | KM12 colon 107%

COc1ccc2[nH]c(=O)c(CNc3ccc(Nc4nccc(-c5ccc(Cl)cc5)n4)cc3)cc2c1
inactive: SR leukemia 54% | RPMI-8226 leukemia 77.6% | OVCAR-5 ovarian 103% | OVCAR-4 ovarian 99.9% | SK-OV-3 ovarian 118% | IGROV1 ovarian 89.1% | OVCAR-3 ovarian 89.3% | HS 578T breast 101% | NCI/ADR-RES ovarian 92.5% | BT-549 breast 104% | MDA-MB-435 melanoma 104% | SW-620 colon 105% | MCF7 breast 71.8% | HCT-116 colon 91.1% | HCC-2998 colon 106% | KM12 colon 85.4%

C(=C1c2ccccc2-c2ccccc21)c1ccccn1
active: MDA-MB-435 melanoma -7.78%
inactive: SR leukemia 22.6% | OVCAR-8 ovarian 93.4% | OVCAR-5 ovarian 87.3% | OVCAR-4 ovarian 70.7% | SK-OV-3 ovarian 95.5% | IGROV1 ovarian 74.1% | OVCAR-3 ovarian 53.1% | HS 578T breast 65.4% | NCI/ADR-RES ovarian 31.1% | T-47D breast 63.8% | BT-549 breast 58.8% | SW-620 colon 32.7% | MCF7 breast 38% | HCT-116 colon 43.5% | HCC-2998 colon 80.6% | KM12 colon 39.6%

OCCN1CCN(CCCN2c3ccccc3Sc3ccc(C(F)(F)F)cc32)CC1
inactive: RPMI-8226 leukemia 18.8% | OVCAR-4 ovarian 62.5% | SK-OV-3 ovarian 73.8% | IGROV1 ovarian 24.5% | OVCAR-3 ovarian 53.4% | HS 578T breast 24.6% | NCI/ADR-RES ovarian 46.8% | T-47D breast 54.5% | BT-549 breast 53% | MCF7 breast 18.3%
active: SR leukemia -42.9% | MDA-MB-435 melanoma -46.1% | SW-620 colon -31.2% | HCT-116 colon 2.28% | HCC-2998 colon -83.2%

O=[N+]([O-])c1ccc(N=Nc2c(Cl)cc(O)cc2Cl)cc1
active: SR leukemia 3.27% | OVCAR-8 ovarian 6.5% | IGROV1 ovarian 6.67% | OVCAR-3 ovarian -25.3% | HS 578T breast -20% | NCI/ADR-RES ovarian -19.7% | T-47D breast 4.24% | BT-549 breast -33.6% | MDA-MB-435 melanoma -24.4% | SW-620 colon -10% | MCF7 breast 1.11% | HCT-116 colon -57.2% | HCC-2998 colon 5.82% | KM12 colon -39.8%
inactive: OVCAR-5 ovarian 25.3% | OVCAR-4 ovarian 12.1% | SK-OV-3 ovarian 13.3%

COC(=O)CC1=C(c2ccc([N+](=O)[O-])cc2)CCC1=O
inactive: SR leukemia 104% | OVCAR-8 ovarian 104% | OVCAR-5 ovarian 105% | OVCAR-4 ovarian 110% | SK-OV-3 ovarian 99.1% | IGROV1 ovarian 127% | OVCAR-3 ovarian 121% | NCI/ADR-RES ovarian 109% | T-47D breast 101% | BT-549 breast 110% | MDA-MB-435 melanoma 105% | SW-620 colon 101% | MCF7 breast 104% | HCT-116 colon 112% | HCC-2998 colon 109% | KM12 colon 107%

Cc1cc(-c2ccccc2)cc(C)n1
inactive: SR leukemia 99.4% | OVCAR-8 ovarian 106% | OVCAR-5 ovarian 108% | OVCAR-4 ovarian 99.7% | SK-OV-3 ovarian 109% | IGROV1 ovarian 102% | OVCAR-3 ovarian 127% | HS 578T breast 111% | NCI/ADR-RES ovarian 110% | T-47D breast 114% | BT-549 breast 113% | MDA-MB-435 melanoma 105% | SW-620 colon 109% | MCF7 breast 93.5% | HCT-116 colon 104% | HCC-2998 colon 107% | KM12 colon 112%

CCOC(=O)C1C(=O)NC(C(=O)OCC)(C(=O)OCC)C1CC (stereo not drawn)
inactive: SR leukemia 107% | OVCAR-8 ovarian 108% | OVCAR-5 ovarian 105% | OVCAR-4 ovarian 110% | SK-OV-3 ovarian 112% | IGROV1 ovarian 124% | OVCAR-3 ovarian 125% | HS 578T breast 129% | NCI/ADR-RES ovarian 113% | T-47D breast 109% | BT-549 breast 112% | MDA-MB-435 melanoma 115% | SW-620 colon 115% | MCF7 breast 104% | HCT-116 colon 110% | HCC-2998 colon 108% | KM12 colon 112%

COC(=O)Nc1ccc2ccc3c(NC(=O)OC)ccc4ccc1c2c43 (tested in a mixture with another compound)
inactive: SR leukemia 24.1% | OVCAR-8 ovarian 66.5% | OVCAR-5 ovarian 76.2% | OVCAR-4 ovarian 87.9% | SK-OV-3 ovarian 72% | IGROV1 ovarian 51.1% | OVCAR-3 ovarian 70.5% | NCI/ADR-RES ovarian 36.6% | T-47D breast 49.6% | BT-549 breast 63.2% | SW-620 colon 39.4% | MCF7 breast 31.4% | HCT-116 colon 21.7% | HCC-2998 colon 57.9% | KM12 colon 32.7%
active: MDA-MB-435 melanoma -22.3%

From PubChem BioAssay (NCI)
